According to PubChem BioAssay (NCI):
Values joined by “and” are separate entries in the source; they are usually repeats but may differ in a detail not shown here. Equal entries are not always repeated. This is part of a sample that, as a whole, favours compounds with a hit. Of some 79,000 tested, about 15% had one in any assay. Cut-off read from the data, not from the text of the source: active = growth inhibition above about 70%; inactive = the rest.

Legend:
[1] = NCI Yeast Anticancer Drug Screen. Data for the rad50 strain (AID 155);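 note: 0% = growth of vehicle-only cultures of the same strain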; conditions: S. cerevisiae rad50 strain growth inhibition; at 50.0 µM; stronger effect = higher value
Method in brief: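 A DNA repair-deficient yeast mutant serves as the test organism; compound-induced growth inhibition is calculated against vehicle-treated cells.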

[2] = NCI Yeast Anticancer Drug Screen. Data for the mec2-1 strain (AID 157); conditions: S. cerevisiae mec2-1 strain, at 50.0 µM, stronger effect = higher value
Method in brief: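 Cells of the genetically defined mec2-1 yeast strain are incubated with test compound. Inhibition of growth is calculated against vehicle-treated controls.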

[3] = NCI Yeast Anticancer Drug Screen. Data for the sgs1 mgt1 strain (AID 161);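 note: 0% = growth of cultures given vehicle only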; conditions: S. cerevisiae sgs1 mgt1 strain, at 50.0 µM, stronger effect = higher value
Method in brief: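 Inhibition of yeast growth, normalised to vehicle-treated controls, is reported for a strain bearing genetic alterations in DNA damage repair.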

[4] = NCI Yeast Anticancer Drug Screen. Data for the cln2 rad14 strain (AID 165);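 note: 0% = growth equal to vehicle treated cultures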; conditions: S. cerevisiae cln2 rad14 strain, at 50.0 µM, stronger effect = higher value
Method in brief: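 The screen exposed genetically defined yeast (cln2 rad14) to test compounds and scored growth inhibition relative to vehicle-treated controls.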

[5] = NCI Yeast Anticancer Drug Screen. Data for the bub3 strain (AID 167); conditions: S. cerevisiae bub3 mutant strain, at 50.0 µM, stronger effect = higher value
Method in brief: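 Inhibition values come from growth of compound-treated mutant yeast normalised to vehicle-treated controls.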

[6] = NCI Yeast Anticancer Drug Screen. Data for the mlh1 rad18 strain (AID 175); conditions: S. cerevisiae mlh1 rad18 strain growth inhibition; at 50.0 µM; stronger effect = higher value
Method in brief: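 Compound-treated yeast growth, normalised to vehicle controls. Strain bears defined DNA repair mutations.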

Measured: growth inhibition

[CH3][Pb]([CH3])([CH3])[O]C(=O)c1ccc([N+](=O)[O-])cc1
inactive: [1] 28.7% | [2] -41% | [3] 25.1% | [4] 8.8% | [5] 1.15% | [6] 42.2%

C1CSCCO1.[Cu+2].[O-][Cl+3]([O-])([O-])O
inactive: [1] -7.6% | [2] -10.6% | [3] -0.4% | [4] -36.8% | [5] -37% | [6] -13.8%

CCC[CH2][Pb]([CH2]CCC)([CH2]CCC)[O]C(C)=O
inactive: [1] 9.6% | [2] -7.95% | [3] 16.1% | [4] 25.1% | [5] 25% | [6] 13.3%

O=[N+]([O-])c1ccc(C#Cc2ccc(N(CCCl)CCCl)cc2)cc1
inactive: [1] 1.95% | [2] -8.85% | [3] 7.5% | [4] -65.5% | [5] 9.2% | [6] -3.95%

CCN(CCCl)c1ccc(NC(=O)c2cc(C(=O)NCCN(C)C)cc(C(=O)Nc3ccc(N(CC)CCCl)cc3)c2)cc1
inactive: [1] 35% | [2] -23.9% | [3] -15.8% | [4] 2.95% | [5] -1.4% | [6] 12.5%

CS(=O)(=O)CS(=O)(=O)OCCF
inactive: [1] 5% | [2] -12.4% | [3] -10.6% | [4] -9.55% | [5] -29% | [6] -33.2%

CC1(C)N=C(c2ccccc2)C2(c3ccccc3)N1C2(C)C (stereo not given)
inactive: [1] -1.8% | [2] 11.3% | [3] 16.8% | [4] -0.3% | [5] 5.6% | [6] -18.1%

O=[As]c1ccc(C(=O)O)cc1 (stereo not given)
inactive: [1] 11.2% | [2] -8.75% | [3] 0.2% | [4] 19.3% | [5] -7.2% | [6] 23.2%

NC1=NC(=O)C(c2ccccc2)(c2ccccc2)O1
inactive: [1] -1% | [2] -8.6% | [3] 5.95% | [4] -0.65% | [5] -19.3% | [6] -4.15%

O=C(Cc1ccccc1)OCCBr
inactive: [1] -8.95% | [2] 4.65% | [3] 0.95% | [4] 15.1% | [5] -16.2% | [6] -2.05%

CC(C)(C)C1COP(=S)(C(C)(C)C)OC1 (stereo not given)
inactive: [1] -8.3% | [2] -5.6% | [3] -0.55% | [4] -20.5% | [5] -0.5% | [6] -5.15%

O=C(CCC(=O)Oc1ccc(S(=O)(=O)F)cc1)Oc1ccc(S(=O)(=O)F)cc1
inactive: [1] 49.1% | [2] 15.3% | [3] 44.3% | [4] 26.1% | [5] 7.65% | [6] 9.8%

Clc1ccc2c(c1)Cc1cc(N(CCBr)CCBr)ccc1-2
inactive: [1] 24.8% | [2] 13.1% | [3] 40% | [4] 46.6% | [5] 12.4% | [6] 47.1%

CN(C)c1ccc(SC(Cl)(Cl)Cl)cc1
inactive: [1] -0.95% | [2] -14.2% | [3] -0.1% | [4] -43.9% | [5] 3.4% | [6] -4.75%

Cc1cc(N(CCCl)CCCl)ccc1C=Nc1ccc(F)cc1[N+](=O)[O-]
inactive: [1] 4.3% | [2] 3.1% | [3] 2.65% | [4] 1.65% | [5] -8.45% | [6] 18.7%

CN(C/C=C/CN(C)N=O)N=O
inactive: [1] 10.1% | [2] 2.05% | [3] 3.75% | [4] -16.9% | [5] 20.4% | [6] 1.05%

CCCCCCOC(=O)C(N)Cc1ccc(OC)c(N(CCCl)CCCl)c1 (stereo not given)
inactive: [1] 6.5% | [2] 3.65% | [3] -3.55% | [4] 5.7% | [5] -1.6% | [6] -2.7%

CC1CC2OC(=O)C(CN3CC3)C2CC2(C)C(O)CC(O)C12 (stereo not given)
inactive: [1] 32.2% | [2] 30.3% | [3] 32.5% | [4] -4.1% | [5] 10.3% | [6] 26.1%

COC1=N[C@]2(O)C[C@]3(C)[C@@H](O)CC[C@H]3[C@@H]3CCC4=CC(=O)CC[C@]4(C)[C@]32S1
inactive: [1] 7.4% | [2] 10.6% | [3] 2.3% | [4] -22.7% | [5] 33.8% | [6] 3.2%

O=C(CN1CCOCC1)c1ccccc1
inactive: [1] -1.55% and -6.6% | [2] -4.1% and -13.4% | [3] -2.65% and -9.4% | [4] 3.55% and -42% | [5] -3.85% and -14.3% | [6] -1.85% and -22.9%
